Source: the supplement of paper PMC13380429

Assays:
[1] = test system: Vero E6 infected with SARS-CoV-2; assay: morphology score (similarity to uninfected cells); higher = more like uninfected cells; details: 24 h
[2] = test system: Vero E6 infected with SARS-CoV-2; assay: SARS-CoV-2 infection rate relative to infected DMSO; higher = more infection, active = 60 or less; details: 24 h

Structure (SMILES): O=C(/C=C/N1C[C@H]2C[C@@H]1CN2c1ccccn1)c1ccccc1O (10 µM)
- morphology score [1]: -0.0425
- SARS-CoV-2 infection rate [2]: 116% (inactive)

Structure (SMILES): Nc1ccc(C(=O)Nc2cccc(-c3nc(N4CCOCC4)c4oc5ncccc5c4n3)c2)cn1 (10 µM)
- morphology score [1]: 0.168
- SARS-CoV-2 infection rate [2]: 94.5% (inactive)

Structure (SMILES): Cc1c(N)c(=O)n(-c2ccccc2)n1C [ampyrone] (10 µM)
- morphology score [1]: -0.0355
- SARS-CoV-2 infection rate [2]: 113% (inactive)

Structure (SMILES): Cc1cnc(-c2cnc(NCCNc3ccc(C#N)cn3)nc2-c2ccc(Cl)cc2Cl)[nH]1 (0.833333 µM)
- morphology score [1]: -0.0902
- SARS-CoV-2 infection rate [2]: 108% (inactive)

Structure (SMILES): Cc1[nH]c(=O)c(C#N)cc1-c1ccc2nccn2c1 [olprinone] (10 µM)
- morphology score [1]: 0.0999
- SARS-CoV-2 infection rate [2]: 104% (inactive)

Structure (SMILES): O=C(/C=C/c1cccc(S(=O)(=O)Nc2ccccc2)c1)NO [belinostat] (10 µM)
- morphology score [1]: 0.0182
- SARS-CoV-2 infection rate [2]: 97.5% (inactive)

Structure (SMILES): NC[C@H]1CC[C@H](C(=O)O)CC1 [tranexamic-acid] (10 µM)
- morphology score [1]: 0.0762
- SARS-CoV-2 infection rate [2]: 108% (inactive)

Structure (SMILES): CCOC(=O)c1ccc(C#Cc2ccc3c(c2)C(C)(C)CCS3)nc1 [tazarotene] (10 µM)
- morphology score [1]: -0.0471
- SARS-CoV-2 infection rate [2]: 93% (inactive)

Structure (SMILES): Nc1nc(NC[C@H]2CC[C@H](CNS(=O)(=O)c3cccc4ccccc34)CC2)nc2ccccc12 (0.833333 µM)
- morphology score [1]: -0.0427
- SARS-CoV-2 infection rate [2]: 93.5% (inactive)

Structure (SMILES): CC(C)(C)NCC(O)COc1cccc2[nH]c(C#N)cc12 (configuration not stated) [cyanopindolol] (10 µM)
- morphology score [1]: -0.0665
- SARS-CoV-2 infection rate [2]: 107% (inactive)

Structure (SMILES): COc1cccc(C=NCCN=Cc2cccc(OC)c2[O-])c1[O-].[Cl-].[Mn+3] (10 µM)
- morphology score [1]: -0.0731
- SARS-CoV-2 infection rate [2]: 95% (inactive)
